Measurements reported in ChEMBL document CHEMBL3988442, “University of Dundee, Small-Polar-MMV Screening Library” (2021).
The whole screen tested about 48,000 compounds, of which about 13,000 (27%) showed an effect of 50% or more. This is one part of the list.

These compounds were tested on Wolbachia pipientis (assay: Anti-Wolbachia Cell-Based Screen). Conditions: 5 µM.
Assay type: functional
Set-up: scale not given: in the data most compounds retested in dose-response had high values

| SMILES | Percent Effect |
| --- | --- |
| Cc1[nH]ncc1C(C)NCc1cccnc1 (stereo not given) | -9.734% |
| Cc1nnc(C2Cc3ccccc3CN2Cc2c(C)noc2C)o1 (stereo not given) | 100.9% |
| O=C(C1CCC1)N1CCN(Cc2ccsc2)[C@H]2CS(=O)(=O)C[C@H]21 | -4.22% |
| CCn1c(CN(C)C)nnc1C1CCN(Cc2ccncc2)CC1 | -6.888% |
| Cc1nn(C)c2cn(C(C)C(=O)NCc3cccnc3)nc12 (stereo not given) | 6.41% |
| Cc1ccc(NS(=O)(=O)CC2=NC(=O)n3cccc3C2=O)cc1 | 7.318% |
| CCC(=O)Nc1cccc(C(=O)NCCC2=CSC3=NCCCN23)c1 | 108.7% |
| CCc1c(C(=O)NC2CCS(=O)(=O)C2)cnn1-c1ccc(F)cc1 (stereo not given) | 9.191% |
| Cc1nc(-c2ccsc2)ccc1C(=O)NCCC(=O)N1CCCC1 | 0.2112% |
| Cc1cc(C2CCCN2C(=O)COc2ccc(CC#N)cc2)no1 (stereo not given) | -10.78% |
| COc1cc(CN2CCC3(CC2)[C@H](O)C[C@@H]3OCCO)ccc1F | 8.427% |
| CC(C)c1nccn1C1CCCN(C(=O)c2cnc[nH]2)C1 (stereo not given) | -3.09% |
| CC(C)CC1(C(=O)NCCc2nncn2C2CC2)CCC1 | -4.64% |
| N#Cc1ccnc(N2CCN(CC(O)c3c(F)cccc3F)CC2)c1 (stereo not given) | -15.75% |
| Cc1noc(C)c1CSc1nc(=O)ccn1C(C)C | -1.27% |
| CN(C)C(=O)CNC(CC(F)(F)F)c1ccc(F)cc1 (stereo not given) | -7.138% |
| c1cncc(-c2ccc3c(c2)CCC32CCNCC2)c1 | -33.05% |
| Cc1nccn1-c1cccc(C2CCCN2S(=O)(=O)c2cn(C)cn2)n1 (stereo not given) | -2.327% |
| Cc1c(C(=O)N(C)c2ccccc2)cccc1N(C)S(C)(=O)=O | 104.7% |
| O=C(NCCc1ccn(-c2ccc(F)cc2)n1)C1CCCO1 (stereo not given) | -8.284% |
| COc1ccc(C[C@H]2CN(C3CCOCC3)CC[C@@H]2OCC2CC2)cc1.O=C(O)C(F)(F)F | -34.49% |
| COc1c(C2CCCN2C(=O)c2cccn2C)c(C)nn1C (stereo not given) | -5.9% |
| NC1C=C(C(F)(F)F)NC=C1c1ccccc1 (stereo not given) | 86.08% |
| O=C(NCC1CCS(=O)(=O)C1)c1ccco1 (stereo not given) | 88.86% |

| SMILES | Percent Effect |
| --- | --- |
| CCCc1nc(C)cc(N2CCNC(C(=O)NCc3cccnc3)C2)n1 (stereo not given) | 0.7849% |
| O=C(O)C(F)(F)F.O=C(O)C(F)(F)F.c1ccc(CN2CCC3(CC2)CCN(c2ccccn2)C3)nc1 | 79.01% |
| COCCCN1C(=O)CC[C@H]2CN(Cc3ccc4nonc4c3)CC[C@H]21 | -13.98% |
| O=C(Cn1cccn1)N1CCc2[nH]nc(-c3ccc4c(c3)OCO4)c2C1 | 1.932% |
| CC1=N[C@@]2(CC[C@@H]3CN(C(=O)NC(C)C)C[C@@H]32)C(=O)N1CC(C)C | 1.346% |
| N#Cc1cccc(SCCS(N)(=O)=O)c1 | 2.301% |
| Cc1nn(C)c(C)c1C1CCCN1Cc1nc(C2CC2)no1 (stereo not given) | -2.837% |
| O=C(O)C(F)(F)F.O=C(c1ccccc1)N1CCC[C@]2(C[C@@H](OCc3ccncc3)CO2)C1 | 6.805% |
| CCc1ccc(NC(=O)N2C[C@H]3C[C@H](C(=O)NC)[C@@H](C2)O3)cc1 | -8.923% |
| COc1ccc(C(C(=O)O)N(C)CCN2CCCC2)cc1F (stereo not given) | 3.754% |
| Cn1cc(CN2CC[C@H]3OCC[C@@H](C(=O)N4CCCCO4)[C@@H]3C2)cn1 | 16.39% |
| CNCCNc1ccc(-c2nc(-c3cccc(OC)c3OC)no2)cn1 | -9.505% |
| Cc1n[nH]c(C)c1-c1cc(-c2ccc[nH]2)nc(N)c1C#N | 119.5% |
| Fc1cccc(-c2cccc(N3CCC(NC4CCCOC4)CC3)c2)c1 (stereo not given) | 80.75% |
| O=C(Nc1ccc(S(=O)(=O)Nc2ccccc2)cc1)N1CCCC1 | 10.15% |
| Cc1cc(-c2ccc(=O)n(CCNC(=O)C3CC3)n2)c(C)o1 | 72.81% |
| CNC(=O)c1sccc1S(=O)(=O)NC | -5.377% |
| CC(C)c1n[nH]c(C2CN(Cc3ccno3)CCO2)n1 (stereo not given) | 2.718% |
| Nc1nc(C2CCN(C(=O)c3cnccn3)CC2)cs1 | 113.4% |
| OC1(CNCCc2nc3c(s2)CCCC3)CNCCOC1 (stereo not given) | 109% |
| CCN(C)c1ncnc2c1CCN(CC1CCOC1)CC2.O=C(O)C(F)(F)F (stereo not given) | -11.17% |
| N#Cc1c(Cl)nsc1NCc1ccc(N2CCC(CO)CC2)cc1 | -1.187% |
| O=C(O)C(F)(F)F.O=C(O)C(F)(F)F.O=c1ccc2c(n1Cc1ccncc1)CCN(Cc1ccoc1)CC2 | 96.18% |
| CN1CCN(Cc2cn3c(n2)CN(C2CCOCC2)CC3)CC1.O=C(O)C(F)(F)F.O=C(O)C(F)(F)F.O=C(O)C(F)(F)F | 107% |

| SMILES | Percent Effect |
| --- | --- |
| CC1(C)CCN(Cc2ccccc2-c2nc(C(C)(C)C)cc(=O)[nH]2)C1 | -0.3128% |
| CCN(Cc1noc(CC(C)C)n1)Cc1ccccc1C(=O)O | 3.594% |
| CC(C)C(O)C1CCN(c2ccnc(C(=O)NCc3ccco3)c2)CC1 (stereo not given) | -3% |
| Cn1nnc2c1CCN(Cc1ccco1)C2COCc1ccccc1.O=C(O)C(F)(F)F (stereo not given) | 30.71% |
| CCC(NCc1ccccc1Cl)c1ccccc1OCC(=O)NC (stereo not given) | -10.16% |
| CC(NC(=O)CCc1cccs1)c1nnc2n1CCC2 (stereo not given) | -2.805% |
| CCc1nc(C)c(C(=O)NCCNc2cnccn2)s1 | 1.537% |
| CC(NC(=O)CN1CCN(Cc2ccc(Br)s2)CC1)c1ccccc1 (stereo not given) | -2.941% |
| COc1c(C2CCCN2C(=O)c2cccc(C)n2)c(C)nn1C (stereo not given) | 93.53% |
| Cc1nc(CN2CCCC(CCc3c(F)cccc3F)C2)c[nH]1 (stereo not given) | 27.92% |
| CCN(CC)Cc1nc(Cc2cccc(C(F)(F)F)c2)no1 | 107.6% |
| Cn1ccc(N2CCCC(NC(=O)c3ccc(Cl)o3)C2=O)n1 (stereo not given) | -25.47% |
| CC(=O)N1CCO[C@@H]2CN(S(=O)(=O)c3cccnc3)C[C@@H]2C1.O=C(O)C(F)(F)F | 105.8% |
| COc1ccnc(CNc2cc(C3CC3)ncn2)c1 | -5.331% |
| COCCN(C)CCN1CC2(CCN(C3CCNCC3)CC2)OC1=O | 0.09435% |
| CC1(C)CN(C(=O)c2ccc3nncn3c2)CCS1 | -32.23% |
| O=C(c1ccc(=O)[nH]n1)N1CCCC(O)(CN2CCC(F)(F)CC2)CC1 (stereo not given) | 110.9% |
| Cc1cc(C)c(-n2cccn2)c(CN2CCOCC(CN(C)C)C2)c1 (stereo not given) | 9.231% |
| COCCN1CCC(CNc2nc3ccccc3o2)CC1 | 8.013% |
| CN(Cc1cccnc1)[C@@H]1CN(C(=O)c2ccco2)[C@@H]2CCCO[C@H]12 | 99.41% |
| CN(C)c1ncccc1CNC(=O)N1CCCC1CN1CCCCC1 (stereo not given) | 7.687% |
| CCOCCn1c(=O)n(Cc2ccc(F)cc2)c2ncc(C(=O)O)cc21 | 0.5283% |
